{
  "source": "PubChem BioAssay AID1508600",
  "about": "(Functional Genomics Laboratory (NCATS/FGL), 2020)",
  "note": "About 3,700 (7%) of roughly 53,000 sequences were called active. Shown is part of a subset that was picked to be rich in actives. A number with no mark means an inactive call.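 How the source made its calls: active means gene knockdowns whose robust z-score for IL-1 alpha signal is at least 2 or at most -2, so actives lie on both sides; inactive means the rest.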",
  "data": [
    {"assay": "Components of the Cytosolic LPS Sensing Pathway: Gene Identification via Genome-wide siRNA Screen;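 further: robust z of the log signal after scaling to non-targeting control siRNA wells of the plate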", "details": "RAW264.7 macrophages, IL-1a HTRF, actives lie on both sides, screened at 100 nM (by protocol), cells primed 5 h with Pam3CSK4 first", "in_short": "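Read-out: IL-1a HTRF on supernatant, divided by plate negative-control median ×100, log-transformed and converted to robust z-score. Cells were RAW264.7 given 100 nM siRNA, Pam3CSK4-primed 5 hours, then LipidA-transfected 24 hour.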", "values": [
      {"sequence": "CCGGGAAAUUCUGUUAGCCTT against Pla2g1b", "z-score": -1.95},
      {"sequence": "GGGCAGAAUGCCAGUGUACTT against Kif22", "z-score": -0.305},
      {"sequence": "GGUCUGAUUGUCCUCUCUUTT against Slc35b4", "z-score": "3.25 (active)"},
      {"sequence": "GGAAAUAAAACAGAUUUGGTT against Atpaf1", "z-score": 0.576},
      {"sequence": "GGGCUCUAACAUCUUAUACTT against Tbc1d31", "z-score": 1.54},
      {"sequence": "GGAGAUUGGGAUCAAUUAGTT against Sall3", "z-score": 0.576},
      {"sequence": "GGGAGCAUCAAACAACAAUTT against Tbr1", "z-score": 0.742},
      {"sequence": "CCUUAAUAAAUCUAGUGGCTT against Stmn3", "z-score": -0.567},
      {"sequence": "GCUAUCCUCAAUUGCACACTT against Atxn3", "z-score": 1.49},
      {"sequence": "CCACGAAGAGCAAGAAAACTT against Gm5941", "z-score": -1.15},
      {"sequence": "GGUGAGACAGAUAAAGUUCTT against Olfr1124", "z-score": 1.15},
      {"sequence": "GCCAACUCGAACAUUUUGATT against Zfp280b", "z-score": 0.567},
      {"sequence": "GCCUCUACUGGUUAUUUAATT against Slc22a15", "z-score": "2.09 (active)"},
      {"sequence": "CCAUUGCAUGCAAUGACUATT against S100a10", "z-score": -1.25},
      {"sequence": "CGGUGGCAAAAUGAGAAGUTT against Cd79a", "z-score": -0.142},
      {"sequence": "GGAUGGGAUGAAAAUUGAATT against Papolg", "z-score": -0.566},
      {"sequence": "GGAGAAACUGAAACAAGCUTT against Gpc4", "z-score": 0.403},
      {"sequence": "GGAAACACCAGAGAAGUCCTT against Etf1", "z-score": -0.56},
      {"sequence": "CCCAUACAAAGCACUUACATT against Otub1", "z-score": 0.589},
      {"sequence": "GCAGCUGUCAUGUAUACAGTT against Olfr59", "z-score": -0.867},
      {"sequence": "GUACGAAGACUUCUCUAGUTT against Ankrd33b", "z-score": 0.101},
      {"sequence": "GGAAUUUGAUUCUCUGCCUTT against Zfp646", "z-score": "2.96 (active)"},
      {"sequence": "GGAGCUGCUAUGUACACAUTT against Bptf", "z-score": 0.364},
      {"sequence": "GGAACUCCUGACUCUCAGATT against Htra2", "z-score": -1.19},
      {"sequence": "GGUGGAACAGUGGAAUUCGTT against Grhpr", "z-score": "2.41 (active)"},
      {"sequence": "GCAACAUUGGAUGUACUCATT against Hdac10", "z-score": "-2.63 (active)"},
      {"sequence": "GCUAUACGAAGACUUCAGCTT against Hdhd3", "z-score": 0.972},
      {"sequence": "GGCUGUAAUGACGAAUACATT against Naa25", "z-score": 0.764},
      {"sequence": "GGCUUUAGGAAGAUCCUUGTT against Ilf2", "z-score": -0.538},
      {"sequence": "GGUUCUGACCACCUACAUATT against Htr3a", "z-score": -1.62},
      {"sequence": "GGGUAGAAUGACUUUGGCCTT against Cldn2", "z-score": 1.19},
      {"sequence": "GCCUCUGAUGUAAACAGGATT against Nr2c2ap", "z-score": 0.883},
      {"sequence": "GGAUGCUUGUGGACCUGUGTT against Olfr1123", "z-score": 1.14},
      {"sequence": "GGAGGAUCUUGAGUUGGAGTT against Nupr1l", "z-score": "2.32 (active)"},
      {"sequence": "CCAGGUUCUCCGAAUCUCUTT against Cpa1", "z-score": -0.854},
      {"sequence": "CGUUAAAUGGCAGUACAGATT against Qk", "z-score": 0.388},
      {"sequence": "GGGCUGGAAUCUAGGAAGUTT against Ccr10", "z-score": "2.68 (active)"},
      {"sequence": "GGAAUACUGAAUUUAAGGATT against Olfr1416", "z-score": 1.25},
      {"sequence": "GCUUUCGGUGGAUUCCUUATT against Rars2", "z-score": -0.714},
      {"sequence": "GGAGCAAGACAUAUAGAAATT against Spsb2", "z-score": "2.26 (active)"},
      {"sequence": "GGCUCAAAGACUGAAUCCCTT against Recql4", "z-score": 0.309},
      {"sequence": "GGCCUGCCGGAGAUAAAGATT against Tex43", "z-score": -0.759},
      {"sequence": "GCAAACUAUAGGUGCGUUGTT against Dscc1", "z-score": 0.885},
      {"sequence": "GGGCUUUCCCAGUUCCUAATT against Bmp6", "z-score": "2.04 (active)"},
      {"sequence": "GGUUGUAAAGGAAGAGAAGTT against Lyve1", "z-score": 0.397},
      {"sequence": "CCAAUAGUUGUGGACAUGATT against Crisp1", "z-score": 1.82},
      {"sequence": "GGCAUCAUAAAGCCAGGCATT against Sybu", "z-score": "-2.42 (active)"},
      {"sequence": "GGUAAGGACUAUUUGAAUUTT against Lpar1", "z-score": -0.429},
      {"sequence": "GGGAACUGACAAAUGGAAGTT against Samsn1", "z-score": -0.0777},
      {"sequence": "GCCAAUUUGACUUGUAAGUTT against Slc22a3", "z-score": 1.4},
      {"sequence": "UCCACUUCACUAAUCCUGUTT against Vmn2r43", "z-score": "-2.52 (active)"},
      {"sequence": "GGCUAAAUCUCACACUCCATT against Mzb1", "z-score": "-2.18 (active)"},
      {"sequence": "GGUAAAGAAAUCCUUCAAATT against Syt6", "z-score": "2.1 (active)"},
      {"sequence": "GCAAACCUCAAUCUUGAAATT against Kif15", "z-score": 0.297},
      {"sequence": "CCUGCACAACUGGAAACCUTT against Nectin2", "z-score": "-2.16 (active)"},
      {"sequence": "GGAAAAUCACUUCAUUCACTT against Ltk", "z-score": 0.893},
      {"sequence": "GGACUUCUUGGACCUACUUTT against F5", "z-score": -1.55},
      {"sequence": "GCAUUAAAGUAGAAGGUCUTT against Snx31", "z-score": 0.812},
      {"sequence": "GGAGAAAGUUGAACGUAUUTT against Cct2", "z-score": "-2.58 (active)"},
      {"sequence": "GCAGAAGCGUGGCAUUGUATT against Ins2", "z-score": 0.5},
      {"sequence": "GGGUUAUGGACACUACCCATT against Tnk1", "z-score": -1.84},
      {"sequence": "GGAUCAACAUCAGAGUUCUTT against Zfp119b", "z-score": -0.562},
      {"sequence": "GGAGUGUUACUAGAUGUCCTT against Spns3", "z-score": 0.394},
      {"sequence": "GGUCUGCUAUGAAAUUAUGTT against Tmem14c", "z-score": -0.537},
      {"sequence": "GGAUUAAUCAAACUGAGAGTT against Lrrtm2", "z-score": -1.24},
      {"sequence": "GGGAGUUGAGAAGACAUAATT against Lim2", "z-score": 0.223},
      {"sequence": "CCGUAUUUGGACUGAGCAATT against Chic2", "z-score": 0.63},
      {"sequence": "CGACGCAUUGAGGCAAUCUTT against Camsap3", "z-score": -0.483},
      {"sequence": "GGAGCUGAUAGGACUGAUGTT against Snap47", "z-score": "2.16 (active)"}
    ]}
  ]
}
